# Test results from ChEMBL document CHEMBL1961873, “Compounds: GSK PKIS; Assays: Nanosyn kinase panel” (2012).
# Target: Vascular endothelial growth factor receptor 2 (Homo sapiens) (UniProt P35968);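 note: each value is the mean percent inhibition of KDR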
# Settings: at 1 µM
# Chain of Vascular endothelial growth factor receptor 2 (Homo sapiens) (P35968 whole entry): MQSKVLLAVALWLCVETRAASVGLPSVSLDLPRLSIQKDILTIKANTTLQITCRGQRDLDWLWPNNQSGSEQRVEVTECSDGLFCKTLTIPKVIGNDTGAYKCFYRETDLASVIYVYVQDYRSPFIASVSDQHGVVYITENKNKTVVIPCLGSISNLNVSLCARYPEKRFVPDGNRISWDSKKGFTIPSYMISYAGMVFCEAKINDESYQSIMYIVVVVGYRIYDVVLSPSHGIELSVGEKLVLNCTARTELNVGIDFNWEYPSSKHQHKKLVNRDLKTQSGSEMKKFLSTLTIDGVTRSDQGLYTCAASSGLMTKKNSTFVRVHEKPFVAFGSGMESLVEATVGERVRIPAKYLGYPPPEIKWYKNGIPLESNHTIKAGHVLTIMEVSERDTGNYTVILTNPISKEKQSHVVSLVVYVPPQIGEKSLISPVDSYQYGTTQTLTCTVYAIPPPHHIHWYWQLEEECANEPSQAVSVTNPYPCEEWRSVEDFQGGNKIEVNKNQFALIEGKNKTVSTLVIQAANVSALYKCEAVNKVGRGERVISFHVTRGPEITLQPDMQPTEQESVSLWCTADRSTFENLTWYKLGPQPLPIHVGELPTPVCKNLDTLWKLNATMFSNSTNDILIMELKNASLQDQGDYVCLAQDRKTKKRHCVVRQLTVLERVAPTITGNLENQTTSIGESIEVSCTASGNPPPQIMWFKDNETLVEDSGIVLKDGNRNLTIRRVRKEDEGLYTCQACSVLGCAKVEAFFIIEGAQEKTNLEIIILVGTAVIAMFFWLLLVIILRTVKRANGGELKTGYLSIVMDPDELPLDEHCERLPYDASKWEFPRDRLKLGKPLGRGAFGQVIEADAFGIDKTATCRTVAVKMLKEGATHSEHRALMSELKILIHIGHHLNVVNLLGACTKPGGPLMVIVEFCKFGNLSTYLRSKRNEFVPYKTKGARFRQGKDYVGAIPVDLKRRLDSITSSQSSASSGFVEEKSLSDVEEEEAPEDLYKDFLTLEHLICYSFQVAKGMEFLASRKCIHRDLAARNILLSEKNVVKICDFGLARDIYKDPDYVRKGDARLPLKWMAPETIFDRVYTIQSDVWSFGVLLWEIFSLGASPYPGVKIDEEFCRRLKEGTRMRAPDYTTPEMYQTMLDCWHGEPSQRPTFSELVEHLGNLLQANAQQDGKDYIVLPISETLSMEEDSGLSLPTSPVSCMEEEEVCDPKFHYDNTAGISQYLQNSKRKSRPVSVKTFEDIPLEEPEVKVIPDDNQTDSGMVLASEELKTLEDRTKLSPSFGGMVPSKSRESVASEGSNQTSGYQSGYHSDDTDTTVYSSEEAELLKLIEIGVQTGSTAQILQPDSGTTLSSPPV
row,Structure (SMILES),inhibition [%]
1,COc1ccc(-c2cc(-c3c[nH]nc3-c3ccccn3)ccn2)cc1,48
2,CCCN(CCS(C)(=O)=O)Cc1ccc(-c2ccc3ncnc(Nc4ccc(OCc5cccc(F)c5)c(Cl)c4)c3c2)o1,8.91
3,FC(F)(F)c1cccc(-c2nn3ncccc3c2-c2ccnc(Nc3ccc4c(c3)OCCO4)n2)c1,49.6
4,CCNC(=O)O[C@H]1CN[C@H](C#Cc2cc3ncnc(Nc4ccc(OCc5cccc(F)c5)c(Cl)c4)c3s2)C1,4.4
5,COC(=O)Nc1nc2ccc(S(=O)(=O)c3ccc(NC(=O)Nc4cc(C(F)(F)F)ccc4F)cc3)cc2[nH]1,6.23
6,CC(=O)Nc1cccc(C#Cc2cncnc2Nc2ccc(OCc3cccc(F)c3)c(Cl)c2)c1,12.6
7,CCOc1ccc2c(-c3ccnc(Nc4cccc(C(F)(F)F)c4)n3)cnn2n1,7.57
8,CC(=O)NCc1cccc(C#Cc2cncnc2Nc2ccc(OCc3cccc(F)c3)c(Cl)c2)c1,8.91
9,Cc1cccc2c1NC(=O)/C2=N\Nc1ccc(S(N)(=O)=O)cc1,1.84
10,COc1ccc(-c2nn3ncccc3c2-c2ccnc(Nc3ccc4c(c3)OCCO4)n2)cc1,64
11,Fc1ccc(-c2cc(-c3c[nH]nc3-c3ccccn3)ccn2)cc1,22.2
12,CCN(CC)S(=O)(=O)c1ccc(OC)c(Nc2ncc(-c3ccccc3)o2)c1,68
13,COc1cccc(-c2c[nH]c3c(N/N=C/c4ccncc4)ncnc23)c1,61
14,c1ccc(-c2nc3n(c2-c2ccc4c(c2)OCO4)CCC3)nc1,11.7
15,COc1cccc(-n2ncc3c(N/N=C/c4ccc(F)cc4)ncnc32)c1,20.6
16,Nc1ncc(-c2cccc(S(N)(=O)=O)c2)c2scc(-c3ccc(F)c(Cl)c3)c12,34.2
17,Cc1ccc2c(-c3ccnc(Nc4ccccc4)n3)c(-c3ccc(F)cc3)nn2n1,64

row,Structure (SMILES),inhibition [%]
1,CS(=O)(=O)CCNCc1ccc(-c2ccc3ncnc(Nc4ccc(OCc5ccccc5)c(C(F)(F)F)c4)c3c2)o1,5.31
2,NC(=O)c1sc(-n2cnc3ccc(C(F)(F)F)cc32)cc1OCc1ccccc1Br,7.31
3,CCn1c(-c2nonc2N)nc2ccccc21,4.29
4,NS(=O)(=O)c1ccc(Nc2ncc(-c3ccccc3)o2)cc1,23.6
5,COc1ccc2[nH]c3c4[nH]c5ccc(OC)cc5c4c4c(c3c2c1)C(=O)NC4=O,68.3
6,Nc1nc(-c2ccc(F)cc2)c(-c2ccc3ncccc3n2)s1,71.1
7,COc1ccc(CNC(=O)c2ccc(-c3cc(-c4nnc(C)o4)ccc3C)cc2)cc1,9.11
8,O=C(O[C@H]1CN[C@H](C#Cc2cc3ncnc(Nc4ccc(Cc5ccccc5)cc4)c3s2)C1)N1CCOCC1,5.75
9,N#Cc1c(NC(=O)CN2CCOCC2)sc2c1CCCC2,6.56
10,Cc1cccc(Nc2ncc(-c3ccccc3)o2)c1,21.3
11,O=C(Nc1n[nH]c2cc(-c3ccc(F)cc3)ccc12)C1CC1,19.5
12,COC(=O)c1sc(-n2cnc3cc(OC)c(OC)cc32)cc1OCc1ccccc1C(F)(F)F,49.6
13,Cc1ccc(O)cc1Nc1ccnc2cc(-c3ccccn3)ccc12,93.5
14,CCc1nn2ncccc2c1-c1ccnc(NC2CC2)n1,5.8
15,CCn1cc(-c2ccnc3[nH]ccc23)c(-c2cccc(NC(=O)Nc3ccc(OCc4ccccc4)cc3)c2)n1,7.33
16,COc1cc2c(cc1Nc1nc(Nc3ccsc3C(N)=O)c3cc[nH]c3n1)N(C(=O)CN(C)C)CCC2(C)C,14.1

# Target: Mast/stem cell growth factor receptor Kit (Homo sapiens) (UniProt P10721);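 note: values are mean inhibition of KIT, from the GSK PKIS dataset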
# Sequence (P10721 whole entry): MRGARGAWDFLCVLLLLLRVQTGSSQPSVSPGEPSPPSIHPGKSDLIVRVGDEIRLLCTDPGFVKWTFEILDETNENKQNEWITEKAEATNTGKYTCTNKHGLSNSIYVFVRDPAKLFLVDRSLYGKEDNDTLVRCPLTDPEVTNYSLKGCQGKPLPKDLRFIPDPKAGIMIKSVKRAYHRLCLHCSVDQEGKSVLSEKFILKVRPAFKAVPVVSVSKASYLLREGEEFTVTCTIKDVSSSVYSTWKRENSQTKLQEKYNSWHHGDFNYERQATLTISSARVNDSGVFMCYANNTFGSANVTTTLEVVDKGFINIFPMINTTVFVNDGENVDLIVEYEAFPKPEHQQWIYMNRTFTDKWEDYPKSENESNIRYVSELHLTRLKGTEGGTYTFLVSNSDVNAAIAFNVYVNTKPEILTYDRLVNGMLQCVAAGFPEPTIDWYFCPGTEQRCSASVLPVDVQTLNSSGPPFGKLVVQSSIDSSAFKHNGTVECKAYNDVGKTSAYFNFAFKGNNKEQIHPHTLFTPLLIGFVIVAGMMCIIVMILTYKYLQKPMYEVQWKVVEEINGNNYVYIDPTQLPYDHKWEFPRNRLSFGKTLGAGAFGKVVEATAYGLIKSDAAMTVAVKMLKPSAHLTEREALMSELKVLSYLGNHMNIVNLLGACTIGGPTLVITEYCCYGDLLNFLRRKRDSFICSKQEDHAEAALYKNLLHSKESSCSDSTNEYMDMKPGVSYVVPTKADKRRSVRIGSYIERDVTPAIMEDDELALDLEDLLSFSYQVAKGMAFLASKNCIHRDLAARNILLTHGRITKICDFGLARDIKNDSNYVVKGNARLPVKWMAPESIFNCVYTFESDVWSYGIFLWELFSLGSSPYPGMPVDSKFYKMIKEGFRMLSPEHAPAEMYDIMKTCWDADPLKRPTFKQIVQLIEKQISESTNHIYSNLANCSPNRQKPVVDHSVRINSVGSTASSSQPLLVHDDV
# Settings: at 0.1 µM
row,Structure (SMILES),inhibition [%]
1,COc1ccc(-c2cc(-c3c[nH]nc3-c3ccccn3)ccn2)cc1,5.05
2,CCCN(CCS(C)(=O)=O)Cc1ccc(-c2ccc3ncnc(Nc4ccc(OCc5cccc(F)c5)c(Cl)c4)c3c2)o1,2.87
3,FC(F)(F)c1cccc(-c2nn3ncccc3c2-c2ccnc(Nc3ccc4c(c3)OCCO4)n2)c1,2.36
4,CCNC(=O)O[C@H]1CN[C@H](C#Cc2cc3ncnc(Nc4ccc(OCc5cccc(F)c5)c(Cl)c4)c3s2)C1,4.29
5,COC(=O)Nc1nc2ccc(S(=O)(=O)c3ccc(NC(=O)Nc4cc(C(F)(F)F)ccc4F)cc3)cc2[nH]1,2.47
6,CC(=O)Nc1cccc(C#Cc2cncnc2Nc2ccc(OCc3cccc(F)c3)c(Cl)c2)c1,1.83
7,CCOc1ccc2c(-c3ccnc(Nc4cccc(C(F)(F)F)c4)n3)cnn2n1,3.18
8,CC(=O)NCc1cccc(C#Cc2cncnc2Nc2ccc(OCc3cccc(F)c3)c(Cl)c2)c1,-1.01
9,Cc1cccc2c1NC(=O)/C2=N\Nc1ccc(S(N)(=O)=O)cc1,8.83
10,COc1ccc(-c2nn3ncccc3c2-c2ccnc(Nc3ccc4c(c3)OCCO4)n2)cc1,40.5
11,Fc1ccc(-c2cc(-c3c[nH]nc3-c3ccccn3)ccn2)cc1,5.29
12,CCN(CC)S(=O)(=O)c1ccc(OC)c(Nc2ncc(-c3ccccc3)o2)c1,33.5
13,COc1cccc(-c2c[nH]c3c(N/N=C/c4ccncc4)ncnc23)c1,45.5
14,c1ccc(-c2nc3n(c2-c2ccc4c(c2)OCO4)CCC3)nc1,1.86
15,COc1cccc(-n2ncc3c(N/N=C/c4ccc(F)cc4)ncnc32)c1,5.42
16,Nc1ncc(-c2cccc(S(N)(=O)=O)c2)c2scc(-c3ccc(F)c(Cl)c3)c12,38
17,Cc1ccc2c(-c3ccnc(Nc4ccccc4)n3)c(-c3ccc(F)cc3)nn2n1,23.8

row,Structure (SMILES),inhibition [%]
1,CS(=O)(=O)CCNCc1ccc(-c2ccc3ncnc(Nc4ccc(OCc5ccccc5)c(C(F)(F)F)c4)c3c2)o1,6.66
2,NC(=O)c1sc(-n2cnc3ccc(C(F)(F)F)cc32)cc1OCc1ccccc1Br,5.23
3,CCn1c(-c2nonc2N)nc2ccccc21,3.84
4,NS(=O)(=O)c1ccc(Nc2ncc(-c3ccccc3)o2)cc1,38.7
5,COc1ccc2[nH]c3c4[nH]c5ccc(OC)cc5c4c4c(c3c2c1)C(=O)NC4=O,31.3
6,Nc1nc(-c2ccc(F)cc2)c(-c2ccc3ncccc3n2)s1,3.28
7,COc1ccc(CNC(=O)c2ccc(-c3cc(-c4nnc(C)o4)ccc3C)cc2)cc1,2.42
8,O=C(O[C@H]1CN[C@H](C#Cc2cc3ncnc(Nc4ccc(Cc5ccccc5)cc4)c3s2)C1)N1CCOCC1,2.78
9,N#Cc1c(NC(=O)CN2CCOCC2)sc2c1CCCC2,6.21
10,Cc1cccc(Nc2ncc(-c3ccccc3)o2)c1,38.5
11,O=C(Nc1n[nH]c2cc(-c3ccc(F)cc3)ccc12)C1CC1,3.1
12,COC(=O)c1sc(-n2cnc3cc(OC)c(OC)cc32)cc1OCc1ccccc1C(F)(F)F,2.41
13,Cc1ccc(O)cc1Nc1ccnc2cc(-c3ccccn3)ccc12,10.4
14,CCc1nn2ncccc2c1-c1ccnc(NC2CC2)n1,3.6
15,CCn1cc(-c2ccnc3[nH]ccc23)c(-c2cccc(NC(=O)Nc3ccc(OCc4ccccc4)cc3)c2)n1,-2.3
16,COc1cc2c(cc1Nc1nc(Nc3ccsc3C(N)=O)c3cc[nH]c3n1)N(C(=O)CN(C)C)CCC2(C)C,18.8
